The list is not random: actives were taken first. Their share in the collection is about 7.5%.
ELG1 genotoxic – qHTS screen for small molecules that induce genotoxicity in human embryonic kidney (HEK293T) cells expressing luciferase-tagged ELG1. HEK293T ELG1-luciferase reporter, luminescence, 16 h. Potency, µM (top dose mostly 46 µM), actives largely listed as activators. 330,000 tested, 1.3% active. AID 504466, 2011; further: nearly all actives have a fitted effect of over 60% in size
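Genotoxic stress is detected as increased luminescence from luciferase-tagged ELG1 in HEK293T cells, measured with ONE-Glo after a 16 hr treatment at 37 °C.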
FLuc modulator – qHTS profiling assay for firefly luciferase inhibitor/activator using purifed enzyme and Km concentrations of substrates (counterscreen for miR-21 project); Luciferin 4-monooxygenase (Photinus pyralis), P08659; purified FLuc, Km substrates, luminescence inhibition; Potency, µM (top dose mostly 57.5 µM), usual class: inhibitors; 360,000 tested, 6.9% active; AID 588342, 2011; further: nearly all actives have a fitted effect of over 55% in size
Target sequence (P08659 whole entry, looked up): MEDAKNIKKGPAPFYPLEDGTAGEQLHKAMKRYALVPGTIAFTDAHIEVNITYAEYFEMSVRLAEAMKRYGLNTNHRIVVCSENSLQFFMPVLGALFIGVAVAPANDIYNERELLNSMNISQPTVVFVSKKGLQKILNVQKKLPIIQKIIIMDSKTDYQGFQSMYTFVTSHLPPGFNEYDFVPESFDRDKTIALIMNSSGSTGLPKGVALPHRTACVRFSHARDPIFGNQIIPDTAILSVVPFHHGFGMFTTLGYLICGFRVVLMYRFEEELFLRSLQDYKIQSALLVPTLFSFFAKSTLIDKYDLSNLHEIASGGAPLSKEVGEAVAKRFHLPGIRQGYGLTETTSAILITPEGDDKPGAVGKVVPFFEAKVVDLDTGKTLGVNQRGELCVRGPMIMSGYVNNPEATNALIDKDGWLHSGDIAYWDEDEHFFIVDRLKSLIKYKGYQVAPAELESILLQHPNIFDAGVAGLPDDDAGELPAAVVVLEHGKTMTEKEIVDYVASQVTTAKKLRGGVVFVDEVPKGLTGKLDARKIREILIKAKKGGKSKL
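Purified P. pyralis luciferase, 10 nM final, with Km-level 10 uM D-luciferin and 10 uM ATP in 50 mM Tris acetate pH 7.5, 10 mM Mg acetate, 0.01% Tween-20, 0.05% BSA; 6-point qHTS titration about 60 µM downward; luminescence read.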
SMN2 splice enh – qHTS Assay for Enhancers of SMN2 Splice Variant Expression | HEK293 SMN2-luciferase splicing reporter, luminescence, 30-36 h | Potency, µM (series often up to 46.1 µM), actives largely listed as activators | 210,000 tested, 2.8% active; further: nearly all actives have a fitted effect of over 55% in size
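HEK293 cells carry an SMN2 minigene-luciferase reporter in which exon 7 inclusion puts luciferase in frame. Cells were seeded at 2000 cells/well, attached for 10-12 hours, then exposed to compounds for 30-36 hours at 37C before ONE-Glo luminescence.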
Rab9 promoter act – qHTS Assay for Rab9 Promoter Activators; Huh7 Rab9 promoter-luciferase reporter, luminescence, 24 h; Potency, µM (doses to about 9.22 µM), usual class: activators; 320,000 tested, 2.8% active; AID 485297, 2010; further: nearly all actives have a fitted effect of over 60% in size
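Measured in stably transfected Huh7 cells bearing a Rab9 promoter–luciferase construct: 24 h compound treatment at 37 °C, followed by luminescence detection.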
NPC1 promoter act – qHTS Assay for NPC1 Promoter Activators | Huh7 NPC1 promoter luciferase reporter, 24 h | Potency, µM (titrated, usually from 9.22 µM), hits mostly activators | 320,000 tested, 2.4% active; further: nearly all actives have a fitted effect of over 60% in size
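Readout is luciferase luminescence, reflecting NPC1 promoter activation in stably transfected Huh7 cells after 24 h compound exposure at 37 °C in reduced-serum medium with 10% FBS.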
A number is an active result; – = inactive; ? = inconclusive; · = no result shown; [ ] = another dose, or the depositor's remark. The call rests on the fitted dose curve; in most records, active means well fitted curve in the direction sought with a large enough effect; inconclusive means small, poorly fitted or top-dose-only effect, or another doubt; inactive means no such curve, though single readings can be large; an effect the other way counts as inactive or inconclusive.

SMILES	ELG1 genotoxic	FLuc modulator	SMN2 splice enh	Rab9 promoter act	NPC1 promoter act
CC1=NN(c2ccccc2)C(=O)/C1=C\c1cc(C)n(-c2ccccc2)c1C	?	0.54µM	–	–	–
CNC(=O)c1ccc(OC2CSC2)cc1	·	–	–	·	·
O=C(COC(=O)c1cccc(-n2cnnn2)c1)c1ccc(F)cc1	?	17µM	·	2.8µM	3.2µM
CCOc1ccc(NC(=O)CN(c2ccc(C)cc2)S(=O)(=O)c2cccs2)cc1	·	–	–	·	·
CCCc1cc(=O)[nH]c(SCC(=O)Nc2ccc([N+](=O)[O-])cc2C#N)n1	–	–	·	–	–
COc1cccc(N2CC(C(=O)Nc3c(C(N)=O)oc4ccccc34)CC2=O)c1 (stereo not drawn)	–	–	·	–	–
C/C(=C\CO)CCO	·	·	–	·	·
Cc1ccc(OC(=O)c2ccc3c(=O)n4c(nc3c2)CCC4)cc1	–	6.01µM	·	–	–
N#C/C(=C\c1ccc(N2CCCCC2)o1)C(=O)Nc1cccc(Br)c1	?	2.69µM	–	2µM	2.51µM
CCCc1cc(=O)[nH]c(Nc2ccccc2O)n1	·	–	–	·	·
Cc1nc(Nc2nc3ccccc3o2)nc(C)c1C	?	8.5µM	5.6µM	?	1µM
COc1ccc(OCC(=O)NC(Cc2c[nH]c3ccccc23)C(=O)O)cc1 (stereo not drawn)	·	–	–	·	·
C=CCn1c(C)cc(C(=O)CSc2nc3ccccc3c(=O)[nH]2)c1C	2.91µM	9.53µM	–	0.794µM	?
CCOc1ccc(N2CC(NC(=O)c3ccc(S(=O)(=O)N4CCOCC4)cc3)CC2=O)cc1 (stereo not drawn)	·	–	·	·	·
O=C(O)C(O)C(O)C(O)C(O)C(=O)O (stereo not drawn)	·	·	–	·	·
Cn1ccc(NC(=O)c2ccc(Cl)cc2Cl)n1	?	10.7µM	·	2.51µM	3.98µM
CCCc1ccc(-c2cc(C(=O)NCCc3ccc(S(N)(=O)=O)cc3)c3ccccc3n2)cc1	–	0.67µM	?	2.8µM	?
Cc1ccc(C(=O)NC(=S)Nc2cccc3nsnc23)cc1	–	?	–	?	–
Cc1cccc(C(=O)Nc2nnc(S(=O)(=O)N3CCOCC3)s2)c1	–	–	·	–	–
Cc1ccccc1C(=O)c1cccn1CC(=O)N1CCCCC1	–	–	·	–	–
CS(=O)(=O)c1ccccc1-c1nnc(NC(=O)c2cccc(N3C(=O)CCC3=O)c2)o1	–	–	·	–	–
COc1ccc(OC)c(-c2csc(NC(=O)Cc3ccccc3F)n2)c1	–	10.7µM	·	–	–
CN1CCN(c2nc(-c3ccc(Cl)s3)cs2)CC1	–	16.9µM	–	?	–
CC(C)OC(=O)c1ccc(NC(=O)c2ccco2)cc1	2.8µM	13µM	·	3.2µM	2.5µM
CC(C)NC(=O)c1ccc2c3n(nc2c1)-c1ccc(Cl)cc1CO3	?	1.9µM	·	1.4µM	1.3µM
SMILES	ELG1 genotoxic	FLuc modulator	SMN2 splice enh	Rab9 promoter act	NPC1 promoter act
COc1cccc(OC(=O)c2cc3ccccc3oc2=O)c1	–	13µM	–	–	–
CCn1ccc(C(=O)Oc2ccc(Cl)cc2)n1	–	7.6µM	–	–	–
CC(C)N=C1NN=C(c2ccc(F)cc2)CS1	–	9.53µM	14.1µM	0.501µM	0.562µM
CC(=O)Nc1ccc2nc(SCC(=O)O)sc2c1	–	–	–	–	–
CN(C)c1ccc(/C=N/NC(=O)c2ccco2)cc1	4.1µM	2.7µM	8.9µM	0.56µM	0.79µM
CC[n+]1cccc(-c2nc3ccccc3s2)c1	–	27µM	–	–	–
CN1CCN(c2ncc3c(n2)CCN(Cc2ccccc2Cl)C3)CC1	·	–	·	·	·
Cc1nc2ccc(NC(=O)NCCCO)cc2s1	–	–[2.3 µM]	13µM	?	?
O=C(O)c1cc(N2CCOCC2)nc2ccccc12	–	–	·	–	–
Cc1cc(C)nc(NC(=O)c2ccc(COc3ccccc3Cl)cc2)c1	–	?	–	–	–
CCOC(=O)N/N=C/c1ccc(N(CC)CC)cc1O	?	24µM	?	–	–
O=C(NCC(O)c1ccc2ccccc2c1)c1c(F)cccc1F (stereo not drawn)	–	–	·	–	–
COc1cc(OC)cc(-c2cc(NC(C)=O)n[nH]2)c1	–	?	–	–	–
Cc1cccc(/C(N)=N/OC(=O)c2ccc(F)cc2)c1	?	0.269µM	?	1.58µM	1µM
O=C(NCc1cccs1)c1noc2c1CCCCC2	18µM	?	–	?	?
O=C(Nc1nc(-c2ccccc2)ns1)c1cccs1	–	15.1µM	12.6µM	?	?
O=C(OC1CCOC1=O)c1cc(-c2ccc(Br)cc2)nc2ccccc12 (stereo not drawn)	–	19µM	–	–	–
Cc1cccc(N2CCN(C(=O)c3ccc4c(Cl)c5c(nc4c3)CCCC5)CC2)c1C	·	–	–	·	·
CN(C)S(=O)(=O)c1cccc(C(=O)N=C2N=C3C=CC(Cl)=CN3Cc3ccccc32)c1	?	17µM	·	3.5µM	2.5µM
CCCN(CCC)CCCNC(=S)Nc1ccc2nc(N3CCCC3)cc(C)c2c1	–	–	–	–	–
O=c1oc2c(-c3cccc(F)c3)cc(O)cc2s1	–	–	–	–	–
CC(C)CCNC(=O)C1CC(c2cccc(F)c2)=NO1 (stereo not drawn)	–	–	·	–	–
Oc1oc(-c2cccc3ccccc23)nc1/C=N/c1nccs1	–	–	–	–	–
Cc1cc(C(=O)CSc2nc3ccccc3c(=O)[nH]2)c(C)n1CC1CCCO1 (stereo not drawn)	–	13µM	–	?	–
CCCCOC(=O)Nc1nc2ccc(OC)cc2s1	?	?	–	–	–
SMILES	ELG1 genotoxic	FLuc modulator	SMN2 splice enh	Rab9 promoter act	NPC1 promoter act
COc1ccc2nc(NCCO)[nH]c2c1	–	–	–	–	–
O=C(CN(Cc1ccco1)C(=O)CNS(=O)(=O)c1ccc(F)cc1)NCc1ccc(F)cc1	–	–[2.3 µM]	–	–	–
O=C(O)/C=C\C(=O)Nc1ccc(N2CCN(c3cccc(Cl)c3)CC2)cc1	–	?	–	–	–
N#CC1=C(N)Oc2cc(N)ccc2C1c1ccc(F)cc1F (stereo not drawn)	–	–	·	–	–
COc1ccc(CNC(=O)COC(=O)c2ccc(OCC3CCCO3)cc2)cc1 (stereo not drawn)	–	–	·	–	–
O=C(Nc1cc2c3c(c1)CC(=O)N3CCC2)c1ccc(Cl)cc1	?	15µM	·	–	–
COC(=O)C1=NN(C(=O)c2cccc(Br)c2)C(O)(c2ccc(Cl)cc2)C1 (stereo not drawn)	–	11µM	·	–	–
CCOc1cc(/C=C2/SC(=S)N(CC(=O)O)C2=O)ccc1OC(=O)c1cccs1	–	17µM	·	–	–
COc1cc(CNCCc2ccc(F)cc2)ccc1OCc1ccc(Cl)nc1	–	–	–	–	–
O=C(COC(=O)c1ccccc1O)NC(=O)NCc1ccccc1	–	–	·	–	–
O=C(c1cc2c(ccc3ccccc32)o1)N1CCCCC1	?	2.1µM	·	0.89µM	1.3µM
CC(C)CC1NC(=O)c2ccc(Cl)cc2-n2c1nc1ccc(Cl)cc1c2=O (stereo not drawn)	–	·	·	·	·

Bioassay records as filed in PubChem BioAssay.
